A number with no mark means an inactive call. The list shows a part of the results. The source made the active and inactive calls. Cut-off read from the data, not from the text of the source, unless noted: active = inhibition above about 28%; inactive = the rest.

Nuclear receptor subfamily 5 group A member 2 (Homo sapiens), sequence (O00482 whole entry, looked up): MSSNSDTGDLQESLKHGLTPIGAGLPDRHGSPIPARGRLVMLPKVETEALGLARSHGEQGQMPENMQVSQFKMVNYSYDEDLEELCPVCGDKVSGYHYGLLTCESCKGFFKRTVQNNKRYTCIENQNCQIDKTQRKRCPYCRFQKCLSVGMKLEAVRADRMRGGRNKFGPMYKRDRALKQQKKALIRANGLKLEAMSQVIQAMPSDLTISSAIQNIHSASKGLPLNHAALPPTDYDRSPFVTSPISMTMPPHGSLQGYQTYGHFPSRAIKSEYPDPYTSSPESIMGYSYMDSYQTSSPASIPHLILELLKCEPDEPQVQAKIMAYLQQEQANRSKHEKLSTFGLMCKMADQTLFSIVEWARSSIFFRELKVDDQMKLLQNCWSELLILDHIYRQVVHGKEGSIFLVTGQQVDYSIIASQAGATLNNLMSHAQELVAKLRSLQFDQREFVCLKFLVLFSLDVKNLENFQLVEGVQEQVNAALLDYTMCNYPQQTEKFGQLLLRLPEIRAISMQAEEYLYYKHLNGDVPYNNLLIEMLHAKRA

In the first assay the target is Photoreceptor-specific nuclear receptor (Homo sapiens) (UniProt Q9Y5X4). Briefly: NR2E3 agonist confirmation in cells, cell-based, luminescence, CHO-S two-hybrid (AID 624378;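 active = average inhibition above a cutoff equal to the mean inhibition of all tested compounds plus one SD, cut at about 70% in these data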;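 note: 0% = DMSO in NR2E3 cells and 100% = DMSO in cells lacking NR2E3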). To be noted: CHO-S mammalian two-hybrid NR2E3-NCOR, luciferase luminescence; at 3.98 µM; hits give high values.
Photoreceptor-specific nuclear receptor (Homo sapiens), sequence (Q9Y5X4 whole entry, looked up): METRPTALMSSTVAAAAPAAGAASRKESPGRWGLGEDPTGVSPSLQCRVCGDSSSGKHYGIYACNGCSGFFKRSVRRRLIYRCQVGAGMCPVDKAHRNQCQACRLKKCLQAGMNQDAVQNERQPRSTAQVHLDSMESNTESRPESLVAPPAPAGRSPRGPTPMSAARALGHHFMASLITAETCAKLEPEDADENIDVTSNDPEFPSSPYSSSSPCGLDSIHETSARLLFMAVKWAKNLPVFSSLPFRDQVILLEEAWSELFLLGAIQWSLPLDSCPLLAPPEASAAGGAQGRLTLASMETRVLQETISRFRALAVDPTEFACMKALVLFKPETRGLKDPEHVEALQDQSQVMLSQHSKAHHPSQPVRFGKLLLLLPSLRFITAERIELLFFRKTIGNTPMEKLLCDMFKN
On to `CCN(CC)S(=O)(=O)c1ccc(N(C)Cc2ccc(C(F)(F)F)cc2)nc1`, for which the inhibition is 34.6%.

On to `OC[C@@H]1CN(Cc2ccc(-c3ccccc3)cc2)C[C@H](n2cnc3c(NC4CCCC4)ncnc32)O1`, for which the inhibition was 94.9% (active).

Turning to `COc1ccccc1CNc1nc(Nc2ccccc2Cl)c2sccc2n1`, the inhibition was 93.1% (active).

Turning to `COc1cc(CC(=O)Nc2nc(-c3ccc(F)c(F)c3)cs2)cc(OC)c1OC`, the inhibition is 94.2% (active).

In the case of `CCOC(=O)N1CCN(C(=O)C2CCN(c3ncnc4c3sc3cccc(F)c34)CC2)CC1`, the inhibition is 92% (active).

System in another assay: not listed separately
In words: GAL4-VP16 reporter modulators, confirmation, counter-screen for NR2E3 agonist project, cell-based, luminescence, CHO-S, high throughput (AID 624379;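 active = mean inhibition above a cutoff equal to the average over all tested compounds plus one standard deviation, cut at about 70% in these data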;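 note: luciferase from a UAS reporter driven by GAL4-VP16 transactivation; 0% = DMSO with VP16-transfected cells and 100% = DMSO with cells lacking VP16; higher means less reporter light so more repression of VP16 activity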). The settings on record: CHO-S GAL4-VP16 luciferase reporter, at 3.98 µM, hits give high values. In general terms: Counterscreens check selectivity or assay interference.
For `CCN(CC)S(=O)(=O)c1ccc(N(C)Cc2ccc(C(F)(F)F)cc2)nc1`, the inhibition was 41.8%.

As to `OC[C@@H]1CN(Cc2ccc(-c3ccccc3)cc2)C[C@H](n2cnc3c(NC4CCCC4)ncnc32)O1`, the inhibition was 78.4% (active).

On to `COc1ccccc1CNc1nc(Nc2ccccc2Cl)c2sccc2n1`, for which the inhibition is 86.4% (active).

With `COc1cc(CC(=O)Nc2nc(-c3ccc(F)c(F)c3)cs2)cc(OC)c1OC`, the inhibition is 86.9% (active).

On to `CCOC(=O)N1CCN(C(=O)C2CCN(c3ncnc4c3sc3cccc(F)c34)CC2)CC1`, for which the inhibition was 70.3%.

System in the next assay: not listed separately
In words: StAR promoter reporter inhibitors, counter-screen for LRH-1 inverse agonist project, cell-based, luminescence, high throughput (AID 651611). To be noted: StAR promoter luciferase reporter counterscreen, at 3.6 µM, hits give high values.
Take `Cc1ccc(C(O)(C(=O)NN(C(=O)c2ccccc2)c2ccccc2)c2ccc(C)cc2)cc1`: the inhibition was 8.63%.

Take `O=C(Cn1cnc2c(nnn2-c2ccccc2)c1=O)NCCc1ccccc1`: the inhibition is 13.4%.

Take `CC(=O)Nc1ccc(NC(=O)COC(=O)Cc2c[nH]c3ccccc23)cc1`: the inhibition is 18.8%.

Regarding `COc1cc2c(cc1OC)CN(C(=O)c1cc(=O)c3ccccc3o1)CC2`, the inhibition is 46.3% (active).

For the compound `COCc1cc(C)n(CC(=O)Nc2ccc(N3CCOCC3)c(Cl)c2)c(=O)c1C#N`, the inhibition was -4.28%.

Consider `Cc1cc(C(=O)NC2CCCc3c2cnn3-c2cccc(C)c2C)n(C)n1` (stereo not given), for which the inhibition is 33.4% (active).

`N#Cc1c2ccc([N+](=O)[O-])cc2[n+]([O-])n1-c1ccccc1`: the inhibition was 58.2% (active).

As to `CC(=O)c1ccc(NC(=S)Nc2cccc3cnccc23)cc1`, the inhibition is 3.88%.

In the case of `COc1cc2nc(/C=C/c3cc(OC)c(OC)c(OC)c3)sc2cc1SC`, the inhibition was 35.7% (active).

Consider `Cc1nn(CC(=O)Nc2ccc(N3CCOCC3)cc2)c(C)c1Cl`, for which the inhibition is -2.18%.

On to `Cc1ccc(CNC(=O)CN2C(=O)NC3(CCCC3)C2=O)cc1`, for which the inhibition was 5.83%.

Turning to `COc1cccc(C(C)(O)c2nc(-c3ccoc3)cs2)c1` (stereo not given), the inhibition is -0.36%.

As to `Cc1cc(C)c2c(N)c3cccc(C)c3nc2n1`, the inhibition was 30.8% (active).

Take `Cc1c(C#N)c(O)n(CCO)c(=O)c1N=Nc1ccccc1`: the inhibition is 13.4%.

For `Nc1ccccc1Nc1ccncc1[N+](=O)[O-]`, the inhibition is 0.62%.

For the compound `Cc1c(Cl)cccc1NC(=O)CNc1ccccc1F`, the inhibition was -3.5%.

As to `Cc1onc(-c2c(F)cccc2Cl)c1C(=O)c1ccc(F)cc1`, the inhibition was 2%.

As to `CCN(CC)c1nc(C)c(C(C)=O)cc1C#N`, the inhibition was 1.34%.

With `CC(C(=O)N1CCCc2c1c(=O)oc1ccc(O)cc21)N1CCc2ccccc2C1` (stereo not given), the inhibition is 3.35%.

Regarding `COc1cc(F)c(C2=CC(=O)CC(C)(C)C2)cc1F`, the inhibition was -6.98%.

For `O=C(Nc1ccc(N2CCN(Cc3ccccc3F)CC2)cc1)c1ccc([N+](=O)[O-])o1`, the inhibition was 28.7% (active).

As to `CN(Cc1cccs1)c1nc(-c2cccnc2)nc2ccccc12`, the inhibition is 9.82%.

Take `Cc1nc(C)c(-c2csc(Nc3cccnc3)n2)s1`: the inhibition was -12.1%.

On to `CC(=O)Nc1cc(-c2cccc(NS(C)(=O)=O)c2)cn2c(-c3ccccc3)cnc12`, for which the inhibition is 28% (active).

For the compound `COc1cc(CNc2ccc(CNc3ncn[nH]3)cc2)ccc1OCC(=O)NC(C)(C)C`, the inhibition was -5.1%.

Turning to `O=C(Cc1c(Cl)cccc1Cl)Nc1ccncc1`, the inhibition is 16.9%.

As for `CC(=O)Nc1ccc(NC(=O)COC(=O)c2ccc([N+](=O)[O-])o2)cc1`, the inhibition was 12.7%.

For the compound `Cc1ccc(Cl)cc1NC(=O)COC(=O)CC(C)(C)C`, the inhibition is 28.3% (active).

With `O=C(NNc1ccc([N+](=O)[O-])cc1[N+](=O)[O-])c1ccco1`, the inhibition was 12.4%.

Regarding `Cc1c(NC(=O)c2cc(-c3cccs3)nc3ccccc23)c(=O)n(-c2ccccc2)n1C`, the inhibition was 47% (active).

For the compound `Cn1c(CN2CCN(c3ccc(Cl)cc3)CC2)nc2ccccc21`, the inhibition is 5.45%.

Regarding `CN(C)c1ccc(C=c2c3ccccc3n3c2cc(-c2ccc(Cl)cc2)[n+]3C)cc1`, the inhibition was 5.51%.

In the case of `Cc1ccc(CNC(=O)c2ccc([N+](=O)[O-])o2)cc1`, the inhibition is 16.4%.

Turning to `COc1cc(N)c2ncccc2c1Br`, the inhibition was 16.6%.

`COc1ccc(-c2nnnn2-c2ccccc2OC)cc1`: the inhibition was 8.71%.

The next assay has as its target Nuclear receptor subfamily 5 group A member 2 (Homo sapiens) (UniProt O00482). In words: LRH-1 (NR5A2) inverse agonists, retest, confirmation, cell-based, luminescence (AID 651613; in the data active = inhibition above about 42%;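 note: HEK293T cells co-transfected with LRH-1 and StAR promoter luciferase reporter; 0% = vehicle wells and 100% = parental cells lacking receptor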). To be noted: cell-based LRH-1 luciferase reporter, inverse agonism; at 3.6 µM; hits give high values. A general note: Reporter assays use an easily measured gene product as a stand-in for the process of interest.
As for `Cc1ccc(C(O)(C(=O)NN(C(=O)c2ccccc2)c2ccccc2)c2ccc(C)cc2)cc1`, the inhibition is 65.8% (active).

For `O=C(Cn1cnc2c(nnn2-c2ccccc2)c1=O)NCCc1ccccc1`, the inhibition is 50.9% (active).

Turning to `CC(=O)Nc1ccc(NC(=O)COC(=O)Cc2c[nH]c3ccccc23)cc1`, the inhibition is 67.4% (active).

Consider `COc1cc2c(cc1OC)CN(C(=O)c1cc(=O)c3ccccc3o1)CC2`, for which the inhibition was 30.2%.

For the compound `COCc1cc(C)n(CC(=O)Nc2ccc(N3CCOCC3)c(Cl)c2)c(=O)c1C#N`, the inhibition was 40.5%.

As for `Cc1cc(C(=O)NC2CCCc3c2cnn3-c2cccc(C)c2C)n(C)n1` (stereo not given), the inhibition was 68.2% (active).

For the compound `N#Cc1c2ccc([N+](=O)[O-])cc2[n+]([O-])n1-c1ccccc1`, the inhibition is 81.5% (active).

Take `CC(=O)c1ccc(NC(=S)Nc2cccc3cnccc23)cc1`: the inhibition was 5.22%.

Turning to `COc1cc2nc(/C=C/c3cc(OC)c(OC)c(OC)c3)sc2cc1SC`, the inhibition was 45.1% (active).

On to `Cc1nn(CC(=O)Nc2ccc(N3CCOCC3)cc2)c(C)c1Cl`, for which the inhibition was 44.3% (active).

In the case of `Cc1ccc(CNC(=O)CN2C(=O)NC3(CCCC3)C2=O)cc1`, the inhibition was 33.5%.

As to `COc1cccc(C(C)(O)c2nc(-c3ccoc3)cs2)c1` (stereo not given), the inhibition is 30.2%.

In the case of `Cc1cc(C)c2c(N)c3cccc(C)c3nc2n1`, the inhibition is 105% (active).

Consider `Cc1c(C#N)c(O)n(CCO)c(=O)c1N=Nc1ccccc1`, for which the inhibition was 44.4% (active).

For the compound `Nc1ccccc1Nc1ccncc1[N+](=O)[O-]`, the inhibition was 55.8% (active).

Regarding `Cc1c(Cl)cccc1NC(=O)CNc1ccccc1F`, the inhibition is 58.7% (active).

As to `Cc1onc(-c2c(F)cccc2Cl)c1C(=O)c1ccc(F)cc1`, the inhibition was 46.1% (active).

For the compound `CCN(CC)c1nc(C)c(C(C)=O)cc1C#N`, the inhibition was 32.7%.

For the compound `CC(C(=O)N1CCCc2c1c(=O)oc1ccc(O)cc21)N1CCc2ccccc2C1` (stereo not given), the inhibition was 48.5% (active).

Consider `COc1cc(F)c(C2=CC(=O)CC(C)(C)C2)cc1F`, for which the inhibition was 43.9% (active).

Take `O=C(Nc1ccc(N2CCN(Cc3ccccc3F)CC2)cc1)c1ccc([N+](=O)[O-])o1`: the inhibition was 70.6% (active).

Regarding `CN(Cc1cccs1)c1nc(-c2cccnc2)nc2ccccc12`, the inhibition was 54.4% (active).

For `Cc1nc(C)c(-c2csc(Nc3cccnc3)n2)s1`, the inhibition was 41.5% (active).

Take `CC(=O)Nc1cc(-c2cccc(NS(C)(=O)=O)c2)cn2c(-c3ccccc3)cnc12`: the inhibition was 40.4%.

Regarding `COc1cc(CNc2ccc(CNc3ncn[nH]3)cc2)ccc1OCC(=O)NC(C)(C)C`, the inhibition was 14.1%.

As to `O=C(Cc1c(Cl)cccc1Cl)Nc1ccncc1`, the inhibition was 53.1% (active).

Consider `CC(=O)Nc1ccc(NC(=O)COC(=O)c2ccc([N+](=O)[O-])o2)cc1`, for which the inhibition was 60.1% (active).

`Cc1ccc(Cl)cc1NC(=O)COC(=O)CC(C)(C)C`: the inhibition was 62.4% (active).

As for `O=C(NNc1ccc([N+](=O)[O-])cc1[N+](=O)[O-])c1ccco1`, the inhibition was 57.6% (active).

With `Cc1c(NC(=O)c2cc(-c3cccs3)nc3ccccc23)c(=O)n(-c2ccccc2)n1C`, the inhibition was 33.5%.

Regarding `Cn1c(CN2CCN(c3ccc(Cl)cc3)CC2)nc2ccccc21`, the inhibition was 32.9%.

Turning to `CN(C)c1ccc(C=c2c3ccccc3n3c2cc(-c2ccc(Cl)cc2)[n+]3C)cc1`, the inhibition was 102% (active).

As to `Cc1ccc(CNC(=O)c2ccc([N+](=O)[O-])o2)cc1`, the inhibition is 57% (active).

Take `COc1cc(N)c2ncccc2c1Br`: the inhibition is 17.8%.

For the compound `COc1ccc(-c2nnnn2-c2ccccc2OC)cc1`, the inhibition is 53.8% (active).

The inhibition is the drop in the measured response relative to a control, in per cent.

(Values after PubChem BioAssay.)
